Reference: PubChem BioAssay (NCATS)
Records with an inconclusive call do not appear. Unmarked numbers belong to inactive results. Activity calls are given as the source filed them. Calls come from the whole dose curve; as a rule, active = well fitted curve in the direction sought with a large enough effect; inconclusive = small, poorly fitted or top-dose-only effect, or another doubt; inactive = no such curve, though single readings can be large; an effect the other way counts as inactive or inconclusive. Numbered stars: 1 amine (or outer) side, 2 acyl side, 3 side chain; on linkers, the order of the positions; unused ones are H or OH. Bridge positions count the residues as written; N and C are the ends. Square brackets hold non-standard residues; d marks the D form. Peptide text beside a SMILES is read from it. * marks the point of attachment. ξ: configuration not given here. ξhTyr(3S-OH,4S-OH,3'-OSO3H) = NC(C(=O)O)[C@H](O)[C@@H](O)c1ccc(O)c(OS(=O)(=O)O)c1; Orn(4R-OH,5R-OH) = O=C([C@H](C[C@@H](O)[C@@H](O)N[*:3])N[*:1])[*:2]; X6 = CCCCCOc1ccc(-c2cc(-c3ccc(C(=O)*)cc3)no2)cc1; X7 = C[C@H]1CN([*:1])C(C(=O)[*:2])[C@H]1O; ξGln(3R-OH) = NC(=O)C[C@@H](O)C(N)C(=O)O; ξPro(4R-OH) = O=C(O)C1C[C@@H](O)CN1; ξThr(3R) = C[C@@H](O)C(N)C(=O)O

These compounds were tested against Cellular tumor antigen p53 (Homo sapiens) (UniProt P04637) (assay: Primary qHTS for small molecule compounds that upregulate eGFP-tagged delta133p53alpha (in N-terminal) cells. (AID 2060322; note: nearly all actives have a fitted effect of over 75% in size; note: potency is the fitted concentration of half-maximal effect;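 for activation: 0% = DMSO vehicle and 100% = reference activator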)). Conditions: NCI-H358 eGFP-delta133p53alpha fluorescence, 24 h; activation: hits give high values.
How it was run: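 NCI-H358 cells pre-induced 24 h with 10 ng/ml doxycycline to express N-terminal eGFP-delta133p53alpha, then dosed 24 h at 37C without doxycycline; fixed, Hoechst-stained, GFP intensity by laser scanning cytometry, normalized to DMSO (0%) and 57.5 uM 5-azacytidine (100%).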

Sequence of Cellular tumor antigen p53 (Homo sapiens) (P04637 whole entry, looked up): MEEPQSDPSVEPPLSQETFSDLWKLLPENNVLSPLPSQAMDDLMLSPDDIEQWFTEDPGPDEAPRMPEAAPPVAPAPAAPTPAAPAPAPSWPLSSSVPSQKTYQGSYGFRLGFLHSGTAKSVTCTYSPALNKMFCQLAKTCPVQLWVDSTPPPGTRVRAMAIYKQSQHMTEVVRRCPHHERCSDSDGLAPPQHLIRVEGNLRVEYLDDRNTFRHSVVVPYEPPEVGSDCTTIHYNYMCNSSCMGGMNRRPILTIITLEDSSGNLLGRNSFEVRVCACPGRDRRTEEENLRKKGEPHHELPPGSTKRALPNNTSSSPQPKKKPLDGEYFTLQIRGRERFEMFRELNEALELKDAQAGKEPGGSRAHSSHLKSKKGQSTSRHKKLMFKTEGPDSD

SMILES | activation | Potency
CSc1ccc(C(=O)N[C@@H]2CCCC[C@@H]2NC(=O)CNC(=O)c2cc(C(F)(F)F)ccc2NC(=O)NC(C)C)cc1 | -22% | –
Cc1cc(C)nc(SCC(=O)Nc2ncc(Cc3cccc4ccccc34)s2)n1 | -8.11% | –
CC1(C)C(=O)C(C)(C)c2cc(C(=O)Nc3ccc(C(=O)O)cc3)ccc21 | -2.39% | –
O=C1COc2nccc(-c3ccccc3F)c2CN1Cc1cc(C(F)(F)F)cc(C(F)(F)F)c1 | -4.77% | –
CC(c1ncncc1F)C(O)(Cn1cncn1)c1ccc(F)cc1F (stereo not drawn) | 0.477% | –
OC(CC1c2ccccc2-c2cncn21)C1CCCCC1 (stereo not drawn) | -7.16% | –
Cc1ccc(-c2c(-c3nn(C)c4ncnc(N5CC[C@H](N6CCCCC6)C5)c34)cnn2C)cc1 | 0.477% | –
COc1cc(CCc2cc(NC(=O)c3ccc(N4CC(C)NC(C)C4)cc3)n[nH]2)cc(OC)c1 (stereo not drawn) | 3.34% | –
O=C(c1cn(Cc2cncn2Cc2ccc(Br)cc2)cc1-c1cccc2ccccc12)N1CCOCC1 | – | 26.9 µM (active)
CC(=O)NCC(=O)N1C2CCC1c1cc(Nc3ncc(C(F)(F)F)c(NC4CCC4)n3)ccc12 (stereo not drawn) | – | 3.79 µM (active)

What follows are compounds tested against Aldehyde dehydrogenase, mitochondrial (Homo sapiens) (UniProt P05091) (assay: qHTS for Inhibitors of the Aldehyde Dehydrogenase Family (ALDH2) Primary screen (AID 2061308;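 note: plate controls were vehicle for no effect and reference inhibitor for full effect; nearly all actives have a fitted effect of over 55% in size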)). Conditions: ALDH2 enzyme inhibition qHTS, 1536-well; series mostly up to 56 µM; activity change, negative = inhibition: at the top concentration.

SMILES | activity change, negative = inhibition
NC(=O)CCCSc1nc(N)nc(-c2c(Cl)cc3c4c(cccc24)COC3)n1 | 1.48%
CCCCOC(=O)NC(=O)C1c2ccccc2Oc2ccccc21 | 4.79%
CNC(=O)c1ccc2c(c1)CCO[C@H]2CCN1CCN(c2ccc(OC)cc2)CC1 | 19.8%
Cc1onc(-c2c(Cl)cccc2Cl)c1CC(=O)NCc1ccc(OCC(F)(F)F)nc1 | -3.66%
O=C(OC(C(F)(F)F)C(F)(F)F)N1CCN(Cc2cccc(Oc3ccccc3)c2)CC1 | 6.34%
Cc1ccc(-c2c(-c3nn(C)c4ncnc(N5CCC(N6CCCCC6)C5)c34)cnn2C)cc1 (stereo not drawn) | 9.8%
C=C[C@]1(C)C[C@@H](OC(=O)CSC2C[C@H]3CC[C@@H](C2)N3C)[C@]2(C)[C@H](C)CC[C@]3(CCC(=O)[C@H]32)[C@@H](C)[C@@H]1O (stereo partly drawn) | -1.9%
Cn1c(=O)cc(N2CCCC(N)C2)n(Cc2cc(F)ccc2C#N)c1=O (stereo not drawn) | 1.73%
Cc1ccc(C)c(OCCn2cc(C(=O)O)c3ccccc32)c1 | 10.4%
Nc1nc(COC(=O)c2ccc([N+](=O)[O-])cc2)nc(Nc2ccccc2)n1 | 2.79%
Cc1cc(C(=O)Nc2cccc(C(=O)Nc3cccc(C(F)(F)F)c3)c2)on1 | 2.89%
CCOC(=O)c1ccc(N(C)c2csc(-c3ccccc3)n2)cc1 | -12%
Cn1c2ccc(NC(=O)c3ccccc3)cc2c(=O)n2nc(C(=O)O)cc12 | -12.8% [at 28 µM]
CC(C)C(=O)Oc1ccc(CO)cc1[C@H](CCN(C(C)C)C(C)C)c1ccccc1 | 26.8%
Cc1nc2n(c(=O)c1CCN1CCC(c3noc4cc(F)ccc34)CC1)CCC[C@H]2O | 3.97%
COc1ccc(N2CCN(CCCNC(=O)Cn3c(=O)c4cccn4c4c(C)ccnc43)CC2)cc1 | -3.88%
Cc1ccccc1CN1CCn2c1nc1c(c2=O)CN(Cc2ccccc2)CC1 | 0.154%
O=S(=O)(Nc1cc(Cl)c(Oc2cnc3ccccc3c2)c(Cl)c1)c1ccc(Cl)cc1Cl | -19.9%
CCCCCCOc1cc2c(cc1N(C)c1ncc(C(=O)O)cn1)C(C)(C)CCC2(C)C | -6.2%
COc1ccc(-c2nc(-c3cc(C(F)(F)F)cc(C(F)(F)F)c3)n(Cc3ccc(C(N)=O)cc3)c2-c2ccc(OC)cc2)cc1 | 0.406%
CCCCCOc1ccc(-c2cc(-c3ccc(C(=O)N[C@H]4C[C@@H](O)[C@@H](O)NC(=O)C5[C@@H](O)[C@@H](C)CN5C(=O)C([C@H](O)CC(N)=O)NC(=O)C([C@H](O)[C@@H](O)c5ccc(O)c(OS(=O)(=O)O)c5)NC(=O)C5C[C@@H](O)CN5C(=O)C([C@@H](C)O)NC4=O)cc3)no2)cc1 (stereo partly drawn) (X6-[Orn(4R-OH,5R-OH)][ξThr(3R)][ξPro(4R-OH)][ξhTyr(3S-OH,4S-OH,3'-OSO3H)][ξGln(3R-OH)][X7]; lactam 1-C) | 10.9% [at 28 µM]
CC(C)c1c(NC(=O)Nc2ccc(Cl)cc2)c(=O)n(-c2ccccc2)n1C | 3.01%
CC[C@H]1OC(=O)[C@H](C)[C@@H](O[C@H]2C[C@@](C)(OC)[C@@H](O)[C@H](C)O2)C(C)[C@@H](O[C@@H]2O[C@H](C)C[C@H](N(C)C)[C@H]2O)[C@](C)(O)C[C@@H](C)CN(C)[C@H](C)[C@@H](O)[C@]1(C)O (stereo partly drawn) | 6.25%
